# PMC12864922, “TDP-43 directly inhibits mRNA accumulation in neurites through modulation of mRNA stability”
# In all, about 9,900 sequences were measured (“r (bound/input frequency ratio)”: median about 0.7, highest 2% from about 6.5 on). Many of the other results were omitted from the sample, so the highest values are more common in it than they were.
# B1: ENSMUSG00000034801.222|Sos2 (ssRNA)
# RNA: GGGAGUUCUACAGUCCGACGAUCGCUUCGAUAUCCGCAUGCUAUGUAAGUCUGGAACAAAAGUGUCUUAUGGCAUAAGAACCAACUGCCAUUGUCAAACCUAUUAACUGUCUUUAAUCUCGUGUUAACUGAAAUUUUUGAAAAGUUUUUCCAGAUUAGUAAUAUUUAAACAGAAAAUACUUUAAAAAGCUUUAUUAAAUUUUUUAAUCAGGAUAAAGCUUUGCCAUUUGGAUACUAUCAUUCAAAGUGAUCAAGGUAUGUAUGUUAUGCUGAUAGUGCAGUAGCAGCCAUUGUAAAGUAGCCACUCUUGCGGUCGCACUAGUGUGGAAUUCUCGGGUGUCAAGG
# B2: ENSMUSG00000061578.107|Ksr2|134:138;220:225 (ssRNA)
# RNA: GGGAGUUCUACAGUCCGACGAUCGCUUCGAUAUCCGCAUGCUAGGCCUCUCUGGGGACCAGUCCCUGGCCUUCACCCUUCUCCCAUUUUGUAAGAACACUGUUCUAACUCACCUCAUGCCCACGCUACCCUGGGCAACUGGAGAACACCAUAGCGUUUCAGCUGAUGUGACAUUUGCACACACCUUUACCAGUUCACCAUCAUUCAUGGCUUCCCCCAAAGUCCCGAGUCCUGAGAACCGGGGCUGUGGCAAGAGAGUUCUGCACACAUCUCUCUGUGGGGCUAGCAAUGCCGGGGUUAAGUUCUCUUGCGGUCGCACUAGUGUGGAAUUCUCGGGUGUCAAGG
# B3: ENSMUSG00000031028.253|Tub (ssRNA)
# RNA: GGGAGUUCUACAGUCCGACGAUCGCUUCGAUAUCCGCAUGCUAAGCUCUUGCCUGUGUGCCAUCUGUGAGAAGCUUCUUGGAGCUGAGACACCAGAGGGAAGCAAAGAGCAUUUAGACAUUGCUUUUUGCUUUGAAAUAGAUAUGUUUGGAAACGCUAAGUAGAAGUUUAAAAAGUAGAGUCAUGUAGAGUCAUGCUUUGAAUAUGUGGGUCAUGCUUUAGAUAUGAAGAGGCUAUGCAGGUAAGGAGGCUGGAUUGAUGUAAAUGGAAGUAGUACUUUAAGAAAGCUCUAGAUUUCCCAGGUCUCUUGCGGUCGCACUAGUGUGGAAUUCUCGGGUGUCAAGG
# B4: ENSMUSG00000031028.56|Tub|187:199;217:221 (ssRNA)
# RNA: GGGAGUUCUACAGUCCGACGAUCGCUUCGAUAUCCGCAUGCUACCAAGGUCAACACACAUGCCCAGUCCUGGGUCAGUCCCCUGCUGCAGUGGUGUUAUCACACCGGAAAGCCUCUUCACCUGGAGGUACAGAGGGAGAGGAAGCACAAGCCUGGCUGCUGUGGCUCAGCCAUCCACUCAGCCUACGAGUCAGAGACAGUGGGUGUCCCGGGAAGCAGGGGUACAGUGACACACACACAUACUACAGGGCACUCAAGCUCAUACUAGAAAAAGCUCUGGUGGUCAGCAGAAAGCACUCCCACUCUCUUGCGGUCGCACUAGUGUGGAAUUCUCGGGUGUCAAGG
# B5: ENSMUSG00000043670.83|Diras1 (ssRNA)
# RNA: GGGAGUUCUACAGUCCGACGAUCGCUUCGAUAUCCGCAUGCUAAUCCCAGUCAGGCCCAGAGAGGUUACCUUGCCUCUCCAUCUCUGUCCCUGUGUGCCCAGCCAUGCCCACUGUCCCUGUCCCUCACAUUCUAUCACUGUGACCUCUGGGGAGUGCCCAUUGACCUCAUCUUCCUUCACUAAUAUCUUAUUUCUUUCACCUGAUCCUGUCCUUUCCCCGUGACCUCUGACCUGUGGCCUUCCCUGGGUCCAGAACACCCCUGUCCUCUCCUGUCUGCACACCAGGGUGGAUGGGCCCGAGGGCUCUUGCGGUCGCACUAGUGUGGAAUUCUCGGGUGUCAAGG
# B6: ENSMUSG00000028439.194|Fam219a (ssRNA)
# RNA: GGGAGUUCUACAGUCCGACGAUCGCUUCGAUAUCCGCAUGCUAAGCCUAUCUGUCCAGGGAACCAGAUUGGUGUCCGAGAUGAGGAAAUGGCUGUGGCCUGGGAAAUCAGUGAGAGGCCGCUUGGGAAUGAGAAUGCAGUGGACUGAAAGCACAGCCUGGCCAUCUGGAACCUGGGUUCUGGUCCCAGCCUCGGCAUUCUCCCUGAGCUCCUAAGCAAUUCCCAGGCUUCUCUAGGGCUUCAGUUCUCACAACUGGAAAAUAAAGAGUAGCUGACAUCACCGACAGAGUCUUUUCAUACCAGACUCUUGCGGUCGCACUAGUGUGGAAUUCUCGGGUGUCAAGG
# B7: ENSMUSG00000031028.89|Tub (ssRNA)
# RNA: GGGAGUUCUACAGUCCGACGAUCGCUUCGAUAUCCGCAUGCUAGUACAGGGCACUCAAGCUGUAUGUAGAAAAAGCUCUGGUGGUCAGCAGAAAGCACUCCCACUUCAAAAGGGCCCAUUAGGCCCAAAGGGGGUUAGGAGUGGUAGGGAUAGGUGCGUGGCAGGUCCCUGCUAGGAUUGCAGGGGCCUGGCCAUGUGUAUUAGCUGGAGGCUUAGAAUGCUAGCUCAUUUGUUGCUACAGAUUUGCCCAGUGCUUGCACACGUAAGAACCCAGCUCUCAAGGCCAAAUAUCUGAGUGGAUGGCUCUUGCGGUCGCACUAGUGUGGAAUUCUCGGGUGUCAAGG
# B8: ENSMUSG00000034801.36|Sos2 (ssRNA)
# RNA: GGGAGUUCUACAGUCCGACGAUCGCUUCGAUAUCCGCAUGCUAGCAGAAUUCAAGCCCUCUCUUACCAAAGCUGCCACCAAAGACUUACAAACGGGAGCUUUCCCACCCGCCACUGUAUAGACUGCCUCUGCUGGAAAAUGCAGAAACUCCUCAAUGACCUUGGCCAUAUGUAGUCAUUGACACUGGAAUAGUAUUUGUAAAGGUUUUUAAUUUAUUCAAAAAGACAUAGUAUUUUAGUACUUUUUACAGAAAUGCUACUGAUUAAAUAAGCUCUUAAGAAUUAGUAAACUUGUUGGAUGGCACUCUUGCGGUCGCACUAGUGUGGAAUUCUCGGGUGUCAAGG
# B9: ENSMUSG00000043670.328|Diras1 (ssRNA)
# RNA: GGGAGUUCUACAGUCCGACGAUCGCUUCGAUAUCCGCAUGCUAUAGCCAGCCCAGGGCCCCCACAGCUGCCACCUGCUCCCAAGCCCCGGGAGUGGCUCCUGGCUGGACAGGGGGUCACAGCCCUUUCUCAGGGACACACCCUGAUAGCACAAUCUCUGGGCCACCCCAGGCUUCUCCUGGCUGGCCUUGCCCAUCCUGGGGAGAACCGGGCUGGGUGGCAGGGGAGGCCGGAGCCCACCCUGGCUGCUGGCCAACCUGCCCAGGCAUCUCUGGUGCUGGGGACCCCGCCAGGCCUCGCUUGCCUCUUGCGGUCGCACUAGUGUGGAAUUCUCGGGUGUCAAGG
# Target: TDP-43 (Homo sapiens, UniProt Q13148 1-414)
# Assay: RNA Bind-n-Seq with designed 260-mer pool; 25 mM Tris-HCl, 150 mM KCl, 3 mM MgCl2, BSA (printed 500 mg/mL), 20 units/mL SUPERase IN; pH not stated; 500 nM RNA pool, 1 h, 4 C; TDP-43 5, 50, 500 nM; high values mean tight binding
# Details: protein: recombinant; tags: SBP (GST cleaved off with PreScission; pGEX-GST-SBP)
# How it was run: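 For each oligo, R gives binding as its mapped-read-normalized abundance after pulldown divided by its abundance in input. Bead-captured SBP-tagged TDP-43 (5, 50 or 500 nM) was incubated with 500 nM of an in vitro-transcribed 260-nt 3′ UTR oligo pool for 1 h at 4 °C in 25 mM Tris-HCl, 150 mM KCl, 3 mM MgCl2, BSA and SUPERase IN on streptavidin beads. Washed, biotin-eluted RNA was reverse transcribed, PCR-amplified and sequenced.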
# Chain of TDP-43 (Q13148 whole entry): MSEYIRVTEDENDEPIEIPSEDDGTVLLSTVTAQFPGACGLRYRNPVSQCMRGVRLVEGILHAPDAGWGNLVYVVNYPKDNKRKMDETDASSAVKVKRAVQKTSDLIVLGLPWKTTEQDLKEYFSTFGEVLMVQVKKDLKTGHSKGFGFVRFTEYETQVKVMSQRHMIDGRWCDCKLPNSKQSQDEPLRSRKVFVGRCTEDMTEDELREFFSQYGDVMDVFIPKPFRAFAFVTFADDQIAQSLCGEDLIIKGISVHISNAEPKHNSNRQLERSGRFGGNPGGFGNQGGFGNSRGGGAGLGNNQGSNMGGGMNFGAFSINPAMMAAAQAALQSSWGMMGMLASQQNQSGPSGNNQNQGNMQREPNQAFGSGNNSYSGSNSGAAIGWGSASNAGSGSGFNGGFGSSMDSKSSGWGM
row,Binder,binding signal
1,B1,0.0419 R (bound/input frequency ratio)
2,B2,0.895 R (bound/input frequency ratio)
3,B3,2.03 R (bound/input frequency ratio)
4,B4,1.06 R (bound/input frequency ratio)
5,B5,2.21 R (bound/input frequency ratio)
6,B6,0.186 R (bound/input frequency ratio)
7,B7,4.96 R (bound/input frequency ratio)
8,B8,0.12 R (bound/input frequency ratio)
9,B9,0.177 R (bound/input frequency ratio)
